This is a sample that favours compounds with a hit; in the whole collection about 2.2% have one here.
cardiac RTF act: increases calcium sensitivity of human cardiac regulated thin filaments | P19429+P45379 | IANBD-labeled TnC RTF fluorescence at EC20 calcium; 0% EC20 calcium, 100% full calcium | activation, % at 7.2 µM | 0.24% of 340,000 active | AID 493008;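 active = activation above the mean over all tested compounds plus 3 SD, cut at about 30% in these data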;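 note: rise in fluorescence read as greater calcium sensitivity of cardiac thin filaments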
CRFBP-R2 block: blocks CRF-induced signaling of the CRF-BP/CRF-R2 complex | inhibition, % at 11.8 µM | 0.59% of 350,000 active | HEK293 CRF-R2/CRF-BP, CRF-induced calcium fluorescence;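 active = inhibition of the ligand-induced calcium signal above about 50% at the single tested concentration, limit read from the data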
Myeloid diff 2: compounds promoting myeloid differentiation; AID 624256; calls only at 10 µM; ER-HoxA9 myeloid progenitors, lysozyme-GFP differentiation, flow cytometry; 1% of 360,000 active;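 active = normalized GFP-positive differentiation at or above the plate's own cutoff, the solvent-only control mean plus 3 SD; inconclusive = no clear call, values can overlap the other calls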;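 note: cells exposed to compound for four days before flow analysis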
CRFR2-BP ag: agonists of human CRF-binding protein/CRF-R2 receptor complex. activation, % at 13.2 µM. 0.46% of 350,000 active. HEK293 CRF-R2/CRF-BP, calcium dye fluorescence (FLIPR); percent of saturating CRF peptide response;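 active = activation of at least 50%, plus an integration ratio under a set limit after plate pattern correction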;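 note: plate controls were neutral control wells without compound for no effect and CRF at EC100 for full effect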
Cardiac RTF inh: cardiac RTF calcium desensitization; P19429+P45379; IANBD-labeled cardiac RTF, Ca2+ fluorescence; inhibition, % at 7.15 µM; 0.12% of 340,000 active; AID 493244;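 active = inhibition above the mean inhibition of all tested compounds plus 3 SD, cut at about 17% in these data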;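 note: assay run at fixed EC70 calcium of 1.6 mM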
* marks the source's active call; other numbers are inactive results; i = inactive; ? = inconclusive; · = not tested or not shown; + = active, no number.

SMILES	cardiac RTF act	CRFBP-R2 block	Myeloid diff 2	CRFR2-BP ag	Cardiac RTF inh
CC(=O)c1ccc(NC(=O)CSc2nnc3ccc(-c4ccccn4)nn23)cc1	-5	-7	i	-2	-6
Cc1cccc(NC(=O)c2nc[nH]c2C(=O)N2CCN(c3ccccc3)CC2)c1	5	2	i	-1	5
C[C@H]1CN([C@@H](C)CO)C(=O)c2cc(Br)cnc2O[C@H]1CN(C)C(=O)Cc1ccccn1	·	8	i	3	·
CCOc1ccc(C(CCc2ccccc2)NC(=O)c2ccccc2OC)cc1OCC (stereo not drawn)	3	76*	i	4	-4
COc1cccc(/C=N/NC(=O)C(=O)Nc2ccccc2OC(F)(F)C(F)F)c1O	4	-62	+	0	-12
Cc1cc(C)n2c(SC(C)C(=O)NC3(C#N)CCCCC3)nnc2n1 (stereo not drawn)	0	6	i	-1	-4
Nc1nnc(SCC(=O)c2ccccc2)s1	-1	8	i	-3	8
OC(c1cccc(CN2CCCCC2)c1)c1ncc(-c2cccc3ccccc23)[nH]1 (stereo not drawn)	·	·	i	·	·
O=C(Nc1ccc(Cl)c(Cl)c1)Nc1ccccc1C(=O)O	-8	59*	i	-1	3
CN(c1ccccc1)S(=O)(=O)c1cc(C(=O)NCc2ccco2)ccc1Cl	·	-6	i	-1	·
Cc1ccc(S(=O)(=O)c2nnn3c2nc(N2CCCCC2)c2ccccc23)cc1	-6	51*	i	2	7
CC(=O)c1cccc(NC(=O)CSC(=O)c2ccccc2)c1	6	5	i	-3	-11
O=C(NCCc1ccccc1)c1c[nH]c2ccccc2c1=O	·	17	i	73*	·
CC(C)Cc1ccc(C(C)C(=O)Nc2cccnc2)cc1 (stereo not drawn)	-6	-25	i	62*	-1
COc1ccccc1CNc1nc(NCc2ccccc2SC)c2sccc2n1	·	·	i	·	·
O=C(COc1ccc(Cl)cc1Cl)Nc1ccccc1F	-6	125*	i	3	0
O=C(NC1CC1)C1CC(=O)N(c2cccc(Cl)c2)C1 (stereo not drawn)	-3	-4	+	-1	-6
COc1ccc(N2C(=O)c3ccccc3S2(=O)=O)cc1	-1	28	i	0	5
Cn1ncc(N=Cc2c(O)ccc3ccccc23)c1C(=O)Nc1cccc(Cl)c1	43*	-77	i	50	-8
CSc1ccc(/C=C/C(=O)NC(=O)c2ccccc2O)cc1	1	14	i	12	-6
Nc1nonc1-n1nnc(C(=O)N/N=C/c2ccccc2F)c1CN1CCc2ccccc21	-1	-4	i	0	-8
O=C(CCNC(=O)c1ccc(Br)cc1)Nc1ccccc1N1CCCC1	-7	1	i	0	-5
Cc1nc(-c2c(C(F)(F)F)noc2-c2ccc(O)cc2O)cs1	-3	54*	i	-8	-2
Cc1ccc[n+](CC(=O)/C=C2\N(C)c3ccccc3C2(C)C)c1	-1	-3	i	0	6
O=C1N[C@H]2CC=C[C@H]2Nc2ccccc21	-2	-10	+	6	-10
SMILES	cardiac RTF act	CRFBP-R2 block	Myeloid diff 2	CRFR2-BP ag	Cardiac RTF inh
CC1CN(C(c2ccco2)c2sc3ncnn3c2O)CC(C)O1 (stereo not drawn)	-3	82*	i	0	1
CN1C2CCC1/C(=C/c1cccn1C)C(=O)/C2=C\c1cccn1C	367*	-268	i	237*	-290
CCOc1ccc(-n2c(SCC(=O)NC)nnc2-c2ccco2)cc1	5	-5	i	1	-10
CCCCn1c(NC(=O)c2ccc(Br)o2)c(S(=O)(=O)c2ccccc2)c2nc3ccccc3nc21	-4	78*	i	17	-3
O=C(NCc1csc(-c2cccs2)n1)c1ccccc1	1	77*	i	0	-5
Nc1cc(C(=O)OCC(=O)NCCC2=CCCCC2)ccc1Cl	-2	10	i	-7	-6
Cc1cc(C)n(-c2ccc(NC(=O)C3CCN(Cc4ccc(C)o4)CC3)cc2)n1	-8	6	i	0	3
Cc1ncc(C[n+]2csc(CCO)c2C)c(N)n1	0	-4	i	-1	-11
COc1ccc(Cl)cc1NC(=O)c1cccc([N+](=O)[O-])c1O	-1	83*	i	32	4
CNc1nc(NC)nc(NNC(=O)c2ccccc2)n1	0	51*	i	-2	0
COc1ccc(CN(C(=O)c2nsc(Cl)c2Cl)C(C(=O)NC2CCCC2)c2ccc(OC)cc2)cc1 (stereo not drawn)	-9	-10	i	53*	-20
CC(=O)NC(c1ccc(F)c(F)c1)c1nc(-c2ccccc2C)cs1 (stereo not drawn)	·	·	i	·	·
O=C(Nc1cc(S(=O)(=O)N2CCCCC2)ccc1O)c1ccccc1NS(=O)(=O)c1ccc(F)c(F)c1	-7	81*	i	111*	-1
CCOc1ccc(NS(=O)(=O)c2ccc3c(c2)CCN3C(C)=O)cc1	1	7	+	-1	-11
CCOC(=O)c1cccc(S(=O)(=O)N2CCOCC2)c1	8	1	i	-3	2
CC1=C(C(=O)OC(C)C)C(c2cccs2)N2C(=O)C(C)SC2=N1 (stereo not drawn)	2	50*	i	1	0
CN(C)c1ccc(/C=N/N(CCO)C2=NS(=O)(=O)c3ccccc32)cc1	316*	-135	i	140*	-308
CCCS(=O)(=O)c1nc(S(=O)(=O)c2ccc(C)cc2)c(N2CCCC2)s1	3	-82	i	89*	-14
C=CCOc1ccc(C2C(C(=O)c3cccs3)=C(O)C(=O)N2c2nnc(C)s2)cc1 (stereo not drawn)	44*	10	i	27	-43
COc1ccc2[nH]c(C)c(CCN(Cc3cccs3)C(=S)Nc3cccc(F)c3)c2c1	5	-35	+	23	-28
CCN1CCN(c2ccc(S(=O)(=O)N3CCCCC3)cc2NC(=O)/C=C/c2ccc(OC)c(OC)c2)CC1	-7	-17	i	1	-72
C[C@H](O)[C@@H]1C(=O)N2CCc3c([nH]c4ccccc34)[C@@H]2C[C@@H]1N(C)C(=O)NC1CCCCC1	·	-6	i	20	·
CC(Oc1ccccc1)C(=O)NNC(=O)c1ccccn1 (stereo not drawn)	9	-8	i	0	-21
CC(=O)Nc1ccc(OCC[n+]2cccc(C(N)=O)c2)cc1	·	61*	i	0	·
CCCc1nc(SCC(=O)N2CCC(Cc3ccccc3)CC2)c2c(=O)n(C)c(=O)n(C)c2n1	4	-15	+	2	-2
COc1ccc(C)cc1Nc1n[n+](-c2ccccc2)c(-c2cc([N+](=O)[O-])cc(OC)c2O)s1	46*	-12	+	21	-80

Assay outcomes deposited in PubChem by several laboratories.
